# Assay outcomes from PubChem BioAssay.
# A selection: hits, their analogues and other compounds. The true share with any hit is near 4.6%.
# TexasRed fluor: Total Fluorescence Counterscreen for Inhibitors of the Interaction of Thyroid Hormone Receptor and Steroid Receptor Coregulator 2 | 0.29% of 280,000 active | Potency, µM (series often up to 106 µM), inactives show top-dose fluorescence change, negative = quenching | TRb/SRC2 Texas Red total fluorescence interference | AID 1479, 2009; active means well fitted curve in either direction with a large enough effect; inconclusive means small, poorly fitted or top-dose-only effect; further: potency means the concentration at half of the fitted maximal effect
#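 Flags fluorescent or light-absorbing compounds by total fluorescence, S + 2P, at 555 nm excitation and 632 nm emission. Mixture: 20 nM Texas Red SRC2 peptide, 0.6 uM human TRb LBD, 1 uM T3, 5% DMSO; compound exposure 5 h at ambient temperature.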
# TRb SRC2 PPI: qHTS for Inhibitors of the Interaction of Thyroid Hormone Receptor and Steroid Receptor Coregulator 2 | 0.065% of 280,000 active | AID 1469, 2008 | TRbeta-SRC2 peptide binding, fluorescence polarization; receptor liganded with 1 µM T3 | Potency, µM (highest dose often 106 µM), inactives show top-dose activity change, negative = inhibition, most hits filed as inhibitors;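 further: potency means the concentration at half of the fitted maximal effect; plate controls were bound peptide for no effect and peptide without receptor for full effect; nearly all actives have a fitted effect of over 50% in size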
# Target sequence (P10828 whole entry, looked up): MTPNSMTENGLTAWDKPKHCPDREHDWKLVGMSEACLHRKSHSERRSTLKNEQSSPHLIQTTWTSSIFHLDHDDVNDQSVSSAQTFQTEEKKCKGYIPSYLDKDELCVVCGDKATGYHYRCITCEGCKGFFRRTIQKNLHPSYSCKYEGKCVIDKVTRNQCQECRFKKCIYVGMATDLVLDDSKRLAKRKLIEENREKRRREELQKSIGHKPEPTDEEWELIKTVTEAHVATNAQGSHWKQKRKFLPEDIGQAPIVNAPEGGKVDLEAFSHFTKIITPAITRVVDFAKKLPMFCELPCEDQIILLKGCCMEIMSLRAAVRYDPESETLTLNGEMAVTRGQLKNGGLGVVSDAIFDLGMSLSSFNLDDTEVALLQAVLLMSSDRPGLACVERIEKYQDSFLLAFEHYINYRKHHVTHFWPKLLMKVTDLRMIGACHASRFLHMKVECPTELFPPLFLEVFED
#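 Polarization signal, normalized between peptide-alone and full complex controls, measured compound effects on T3-liganded human TRb LBD (0.6 uM) binding 20 nM Texas Red SRC2 peptide after 5 hr.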
# PNC inhibitor: High Content Assay for Compounds that inhibit the Assembly of the Perinucleolar Compartment; PC3M PTB-GFP, PNC prevalence imaging, 16 h; hits give low values; activity change (PNC), negative = inhibition, % at 10 µM; 3.1% of 140,000 active; AID 2417, 2010;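 active means readout at or below -70, meaning at least 70% loss of cells showing the perinucleolar compartment, a nuclear body marking cancer cells; inconclusive means readout between -30 and a set limit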;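 further: plate controls were DMSO wells for no effect and camptothecin positive control wells for full effect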
#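 PC3M cells stably expressing PTB-GFP, 750–1000 cells/well, treated 16 h at 37 °C with compound (23 nl of library stock), in duplicate. After paraformaldehyde fixation and Hoechst stain, imaged at 20x; PNC prevalence scored by image analysis.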
# Tau ThT inhib: qHTS for Inhibitors of Tau Fibril Formation, Thioflavin T Binding; Microtubule-associated protein tau (Homo sapiens), P10636; recombinant tau K18 P301L, heparin-induced fibrillization, ThT fluorescence; Potency, µM (doses to about 57.4 µM), for the others: at the highest dose activity, negative = inhibition, usual class: inhibitors; 2.1% of 270,000 active; AID 1460, 2008; further: potency means the concentration at half of the fitted maximal effect; nearly all actives have a fitted effect of over 55% in size
# Target sequence (P10636 561-689 P618L limits assumed): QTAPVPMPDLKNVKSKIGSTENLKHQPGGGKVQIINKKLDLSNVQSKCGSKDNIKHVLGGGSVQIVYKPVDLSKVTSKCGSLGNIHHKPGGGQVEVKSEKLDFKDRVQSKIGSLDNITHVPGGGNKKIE
#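 ThT emission at 510 nm, taken 1 hr after adding 30 uM dye, quantifies aggregates formed when 20 uM heparin acts on human tau K18 P301L for 6 hr at 37 C.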
# Tau fibril FP: qHTS for Inhibitors of Tau Fibril Formation, Fluorescence Polarization; Potency, µM (titrated, usually from 57.7 µM), inactives show at the highest dose activity, negative = inhibition, actives largely listed as inhibitors; 0.39% of 280,000 active; Microtubule-associated protein tau (Homo sapiens), P10636; AID 1468, 2008; K18 P301L tau heparin fibrillization, Alexa594 FP, 6 h; further: potency means the concentration at half of the fitted maximal effect; nearly all actives have a fitted effect of over 55% in size
#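 K18 P301L tau (15 uM unlabeled/0.24 uM Alexa 594-labeled, final) + compound + heparin 20 uM final; 100 mM NaOAc pH 7; 6 hr 37 C; ThT 30 uM final added, 1 hr RT; FP ex 555/em 632 nm.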
# Tau fluor cs: Counterscreen qHTS for Inhibitors of Tau Fibril Formation, Fluorescence Polarization | tau K18 P301L (four-repeat tau fragment) Alexa594 fluorescence, heparin fibrillization | 0.93% of 280,000 active | AID 1463, 2008 | Potency, µM (series often up to 57.7 µM), inactives show at the top dose activity change, negative = decrease; further: potency means the concentration at half of the fitted maximal effect; nearly all actives have a fitted effect of over 55% in size
#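 Human K18 P301L tau (15 uM unlabeled plus 0.24 uM Alexa 594-labeled, final) in 100 mM sodium acetate pH 7 was mixed with compound and 20 uM heparin and incubated 6 hr at 37 C.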
# Active calls of the source: *; ? = inconclusive; / = no result given; ! = not active in a repeat; [ ] = another dose, or the depositor's remark. Unless noted, the call rests on the fitted dose curve; in most records, active means well fitted curve in the direction sought with a large enough effect; inconclusive means small, poorly fitted or top-dose-only effect, or another doubt; inactive means no such curve, though single readings can be large; an effect the other way counts as inactive or inconclusive. Unless noted, on the % scale 0 is the no-effect control and ±100 the full control effect.
SMILES,TexasRed fluor,TRb SRC2 PPI,PNC inhibitor,Tau ThT inhib,Tau fibril FP,Tau fluor cs
CCC(=NCCN1CCOCC1)c1c(O)n(-c2ccccc2C)c(=O)[nH]c1=O,-4%,11%,-15,-18%,-9%,-5%
O=C1CC(O)(CF)CCO1 (centres undefined),-2%,-3%,/,/,/,/
NCCNc1ccc([N+](=O)[O-])c2cccnc12,-2%,3%,/,?,3%,-8%
Cc1ccc(CN2C3CCCC2CC(NC(=S)NCc2ccccc2)C3)cc1 (centres undefined),-1%,-5%,/,-5%,-4%,-20%
COCc1ccc(CN2CCCC(C(=O)c3sccc3C)C2)o1 (centres undefined),0%,0%,/,-4%,-5%,-5%
CCCCCSc1cc(O)c(C(CNC)C(C)C)cc1OC (centres undefined),0%,-7%,14,-6%,11%,-16%
COc1cc2c(cc1O)C[C@H]1c3c(cc(O)c(OC)c3-2)CCN1C,-2%[53 µM],1%[53 µM],/,/,/,/
O=C1NC(=S)NC(=O)C1=Cc1cccc2cc3ccccc3cc12,-5%,-9%,/,11µM*,-16%,16µM*[quencher]
CC1=NN(c2ccccc2)C(=O)C1/C=C1\C(=O)NC(=O)N(c2ccc(C)c(C)c2)C1=O (centres undefined),-1%,-4%,53,11µM*,3%,-23%
CC(C(O)c1ccccc1)N(C)CCn1cnc2c1c(=O)n(C)c(=O)n2C (centres undefined),-2%,7%,/,1%,9%,5%
c1ccc(CCN2CCC(N3CCN(c4ccccc4)CC3)CC2)cc1,2%,-3%,-100*,?,0%,-6%
COc1ccc(CCN(C)Cc2ccncc2)cc1OC,-5%,-1%,-91*,-4%,8%,2%
Cc1ccccc1N1C(=O)NC(=O)/C(=C/c2ccc(N3CCOCC3)o2)C1=O,2%,5%,/,-25%,-5%,-2%
CN1C(=O)C(=Cc2sc(=O)n(-c3ccccc3)c2N2CCCCC2)C(=O)N(C)C1=O,-7%,6%,/,25µM*,-16%,-16%
CC(=O)[C@H]1CCC2C3CC=C4C[C@@H](OS(=O)(=O)O)CC[C@]4(C)C3CC[C@@]21C (some centres undefined),?,0%,/,-12%,10%,1%
Cn1c(NN=O)nc2ccccc21,1%,3%,/,18µM*,-9%,?
O=C1NC(c2cccnc2)Nc2sc3c(c21)CCCC3 (centres undefined),-5%,5%,-100*,?,?,-17%
O=[N+]([O-])c1ccc(N2CCCCCC2)c2ncccc12,-3%,2%,/,16µM*,-4%,-28%
Nc1c(C(=O)Nc2ccc(F)c(Cl)c2)sc2nc3c(cc12)N1CCC3CC1,2%,1%,/,?,17%,?
O=[N+]([O-])c1ccc2nc(CCCc3nc4ccc([N+](=O)[O-])cc4[nH]3)[nH]c2c1,-2%,-1%,/,?,-3%,-7%
CCC(C)N1C(=O)/C(=C/c2ccc3c(c2)CCN3CCCCl)C(=O)NC1=S (centres undefined),-42%,-4%,?,32µM*,?,?
COc1ccc(C[C@@H]2c3cc(O)c(OC)cc3CCN2C)cc1O,0%,-12%,39,3%,-7%,-2%
COP(=O)(OC)c1nc(-c2cccc3ccccc23)oc1NCCc1ccccc1,-2%,1%,-91*,?,6%,-26%
O=C(O)C1Sc2[nH]c(=O)sc2C2c3cc(Cl)ccc3OC(=O)C12 (centres undefined),1%,-1%,-6,22µM*,-14%,?
COc1cccc2c1cc([N+](=O)[O-])c1c(C(=O)O)cc3c(c12)OCO3,-10%,-3%,/,14µM*,-2%,?
SMILES,TexasRed fluor,TRb SRC2 PPI,PNC inhibitor,Tau ThT inhib,Tau fibril FP,Tau fluor cs
COc1ccccc1NC(=O)N(Cc1ccc2c(c1)OCO2)C1CCN(Cc2ccccc2)CC1,9%,0%,/,-5%,0%,-6%
O=C(OC1Cc2c(O)cc(O)cc2OC1c1cc(O)c(O)c(O)c1)c1cc(O)c(O)c(O)c1 (centres undefined),-9%,5%,/,6.3µM*,18µM*,6.3µM*[quencher]
CC12C=CC(=O)C=C1CCC1C2=CCC2(C)C1CC[C@@H]2C(=O)CN1CCN(c2cc(N3CCCC3)nc(N3CCCC3)n2)CC1 (some centres undefined),1%,-16%,/,7.1µM*,?,-13%
Cc1ccc2oc(-c3ccccc3)cc(=O)c2c1,-1%,-8%,/,?,?,-23%
COc1ccc(-c2cnnn2-c2ccc(NC(=O)c3ccc(S(=O)(=O)N(C)C)cc3)cc2)cc1,-2%,1%,/,1%,-14%,?
Nc1ccccc1C(=O)OCC(=O)N1CCc2ccccc21,-3%,0%,-24,?,9%,-14%
Cc1c(N=Cc2c(O)n(Cc3ccco3)c(=O)[nH]c2=O)c(=O)n(-c2ccccc2)n1C,-1%,4%,-82*,?,0%,3%
O=C(COc1cccc(Cl)c1)N1CCN(CCc2ccncc2)CC1,-2%,-2%,/,-5%,-4%,-8%
N#CC(C#N)=NNc1ccc(OC(F)(F)F)cc1,-6%,-7%,/,7.9µM*,?,?
COc1ccc2c(c1)/C(=C/c1cnc[nH]1)C(=O)N2,-8%,-4%,/,14µM*,8%,-18%
C=CCc1cc(C=C2C(=O)N(C)C(=O)N(C)C2=O)cc(OCC)c1OCc1ccccc1,1%,-11%,-114*,25µM*,?,-14%
O=c1[nH]c2ccccc2n1C1CCN(Cc2ccc(-c3[nH]c4cc5ncnc5cc4nc3-c3ccccc3)cc2)CC1,-9%,4%,/,/,/,/
Cc1ccc2[nH]c(C)c(CCNC(=O)c3cc4cc([N+](=O)[O-])ccc4oc3=O)c2c1,0%,1%,-19,?,13%,?
CNC(=O)Oc1cccc(-c2cn3cc(OC(=O)NC)ccc3n2)c1,?,?,-7,14µM*,-12%,?
O=C(OCC(=O)c1ccc([N+](=O)[O-])cc1)/C(=C/c1ccc(Cl)cc1)NC(=O)c1ccccc1,-3%,1%,?,28µM*,?,-14%
COc1ccc(N=C(C)c2c(O)n(C)c(=O)n(C)c2=O)c(OC)c1,2%,-5%,8,0%,2%,-1%
COc1ccc(OC)c(N2C(=O)NC(=O)/C(=C\c3ccc([N+](=O)[O-])s3)C2=O)c1,16%,?,/,11µM*,?,?
CN1CCN(c2ccc(N)cc2)CC1,0%,-16%,25,25µM*,?,?
